mIDH1 inhibitor: qHTS for Inhibitors of mutant isocitrate dehydrogenase 1 (IDH1): qHTS | Isocitrate dehydrogenase [NADP] cytoplasmic (Homo sapiens), O75874 | IDH1-R132H enzyme, NADPH consumption, diaphorase/resazurin fluorescence | Potency, µM (highest dose often 76.6 µM), without a hit: at the top dose activity change, negative = inhibition, hits mostly inhibitors | 390,000 compounds, 0.093% hits; also: potency is read from the fitted curve at half-maximal effect; nearly all actives have a fitted effect of over 65% in size
Target sequence (O75874 whole entry R132H, stated change not applied): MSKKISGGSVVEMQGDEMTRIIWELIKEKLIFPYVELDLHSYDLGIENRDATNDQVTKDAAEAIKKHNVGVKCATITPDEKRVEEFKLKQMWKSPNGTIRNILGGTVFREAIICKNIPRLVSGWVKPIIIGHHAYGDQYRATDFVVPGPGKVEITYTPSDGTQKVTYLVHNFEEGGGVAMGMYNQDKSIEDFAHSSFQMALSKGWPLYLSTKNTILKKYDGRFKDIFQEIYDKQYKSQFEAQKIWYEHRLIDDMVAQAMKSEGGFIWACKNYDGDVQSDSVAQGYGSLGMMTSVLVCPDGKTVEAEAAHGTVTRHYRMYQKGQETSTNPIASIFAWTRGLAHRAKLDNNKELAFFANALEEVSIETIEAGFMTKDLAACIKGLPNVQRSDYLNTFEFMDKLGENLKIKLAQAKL
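IDH1-R132H (0.5 ug/mL dispensed) in pH 7.5 Tris buffer was preincubated 30 min with compound, then given a substrate mix of 0.016 mM NADPH and 2 mM alpha-KG for 80 min at room temperature; remaining NADPH was read by diaphorase/resazurin fluorescence.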
LDHA block: qHTS assay for inhibitors of human lactate dehydrogenase; L-lactate dehydrogenase A chain (Homo sapiens), P00338; purified LDHA, NADH/diaphorase-resazurin fluorescence; stronger effect = lower value; activity change, % (values are at about 110 or 230 µM); 480,000 compounds, 0.15% hits; AID 1347041, 2019; in the data active = activity change below about -30%; inconclusive = mostly about -25% to -30%;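 also: plate controls were DMSO wells for no effect and wells without enzyme for full effect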
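LDH5 2 nM; NADH 0.06 mM, pyruvate 0.2 mM; 200 mM Tris pH 7.4, EDTA, Tween-20; 5 min RT. Detection: diaphorase 0.133 mg/mL + resazurin 37 µM, fluorescence ex540/em590 at 0 and 20 min; normalized to enzyme-free and DMSO wells.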
PKM2 act: qHTS Assay for Activators of Human Muscle isoform 2 Pyruvate Kinase; purified PKM2, Kinase-Glo ATP luminescence, activation; response scale: 0% is enzyme alone, no compound; Potency, µM (top dose mostly 57.5 µM), for inactives: at the highest dose activation, usual class: activators; 260,000 compounds, 0.34% hits; also: potency is read from the fitted curve at half-maximal effect; nearly all actives have a fitted effect of over 55% in size
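Purified hPK-M2 (>95% pure) converted ADP (0.1 mM final) to ATP with 0.5 mM PEP in 50 mM imidazole pH7.2, KCl, MgCl2, Tween 20, BSA; 1 h at room temperature. ATP detected by Kinase-Glo luminescence.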
rTrxR1 inhibitor: qHTS Assay for Inhibitors of Mammalian Selenoprotein Thioredoxin Reductase 1 (TrxR1): qHTS; Potency, µM (highest dose often 114 µM), without a hit: at the top dose activity change, negative = inhibition, usual class: inhibitors; 390,000 compounds, 1% hits; AID 588453, 2011; recombinant rTrxR1, NADPH fluorescence consumption, selenite substrate; also: potency is read from the fitted curve at half-maximal effect; nearly all actives have a fitted effect of over 65% in size
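Rat TrxR1 (90 nM in the dispensed reagent) was pre-reduced with 400 uM NADPH for 5 min at room temperature, then incubated with compound for 15 min. After 400 uM selenite was added, NADPH fluorescence (Ex 340/Em 450 nm) was followed for 8 min.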
TrxR1 substrate: qHTS Assay for Substrates of Mammalian Selenoprotein Thioredoxin Reductase 1 (TrxR1): qHTS. Thioredoxin reductase 1, cytoplasmic (Rattus norvegicus), O89049. purified TrxR1 substrate turnover, NADPH consumption readout. Potency, µM (titrated, usually from 114 µM), inactives show at the highest dose activity change, negative = substrate turnover. 390,000 compounds, 0.01% hits. AID 588456, 2011; also: potency is read from the fitted curve at half-maximal effect; nearly all actives have a fitted effect of over 50% in size
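Rat TrxR1, dispensed at 90 nM, was prereduced with 400 uM NADPH (final) for 5 min at ~22 deg C, then incubated with compound 15 min before 400 uM selenite. A first-read NADPH fluorescence drop versus no-compound background flagged substrates.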
GLS inh: qHTS for Inhibitors of Glutaminase (GLS) | AID 624170, 2012 | Potency, µM (series often up to 45.5 µM), for the others: at the highest dose activity change, negative = inhibition, actives largely listed as inhibitors | 410,000 compounds, 0.21% hits | GLS enzymatic activity, qHTS titration | Glutaminase kidney isoform, mitochondrial (Homo sapiens), O94925; also: potency is read from the fitted curve at half-maximal effect
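Coupled fluorescence readout: glutamate oxidase/HRP/Amplex Red detect glutamate formed by hKGA from L-glutamine (1 mM solution added). Buffer 45 mM KH2PO4 pH 8.2, 0.02% Tween-20; reads at t0 and 30 min RT.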
Numbers without * were called inactive; ? = inconclusive; · = no result given; ! = repeats disagree; [ ] = dose if it differs, or a comment. Rows were chosen to be rich in hits. Some 1.4% of all compounds tested hit in one or more screens of this group. Unless noted, calls follow the shape of the dose curve; as a rule, active = well fitted curve in the direction sought with a large enough effect; inconclusive = small, poorly fitted or top-dose-only effect, or another doubt; inactive = no such curve, though single readings can be large; an effect the other way counts as inactive or inconclusive. Unless noted, % is scaled to controls: 0 for no effect and ±100 for the full control effect.

SMILES	mIDH1 inhibitor	LDHA block	PKM2 act	rTrxR1 inhibitor	TrxR1 substrate	GLS inh
COc1cc(OC)cc(C(=O)Nc2c(NC3CCCCC3)c3ccccc3oc2=O)c1	·	3	·	·	·	·
O=C(CCl)Nc1ccccc1C(=O)c1ccccc1	-6%	-1	-7%	20µM*	-10%	2%
CCC(=O)N(CCC(c1ccc(C)cc1)c1ccco1)Cc1ccco1 (stereo not given)	-7%	-5	13%	35µM*	-2%	-5%
CC(C(=O)N(C)CC(=O)Nc1ccccc1C(F)(F)F)N(C)Cc1cccc(F)c1 (stereo not given)	·	35	·	·	·	·
COc1cc(C(C#N)N2CCC(c3ccccc3)=N2)ccc1O (stereo not given)	9%	5	0%	22µM*	-4%	10µM*
CN(Cc1ccccc1)C(=O)c1cc(-c2cccc(Cl)c2)n[nH]1	·	5	·	·	·	·
O=C(O)c1cccc(Cn2c(Cl)c(/C=N/NC(=O)c3cccc(O)c3)sc2=O)c1	-3%	-1	0%	-8%	-7%	12%
CCC(CC)C(=O)Nc1cccc(-c2cn3cccnc3n2)c1	6%	-7	·	-11%[57.1 µM]	146%[57.1 µM]	-8%
Cc1ccc(CNC(=O)Nc2cccs2)cc1	0%	-2	25µM*	-17%	-6%	16%
CC(=O)N1/C(=C/c2ccc(N(C)C)cc2)C(=O)c2ccccc21	14%	1	-2%	40µM*	-5%	22%
O=C(Nc1nc2ccc(F)cc2s1)c1nc(S(=O)(=O)Cc2ccccc2F)ncc1Cl	4%	0	·	?	3%	-2%
Cc1ccc(NC(=S)c2ccncc2)c(C)c1	7%	0	-1%[0.46 µM]	20µM*	7%	12%
CCC(CC)C(=O)Nc1ccc(-c2cn3cccnc3n2)cc1	3%	-3	·	79µM*	765%	-3%
C/C(=N/NC(=O)OC(C)(C)C)c1ccccc1Cl	·	-5	·	·	·	·
C[N+](C)(C)CCOC(=O)C1(c2ccccc2)CCCC1	12%	-12	-1%	12%[57.1 µM]	6%[57.1 µM]	-5%
CC(CCC(C)C(C)(C)C)[C@@H]1CC[C@H]2C3C[C@H](OS(O)(=S)=S)[C@H]4C[C@H](OS(O)(=S)=S)[C@@H](OS(O)(=S)=S)C[C@]4(C)[C@H]3CC[C@]12C (stereo not given in full) (tested in a mixture with another compound)	?	-94*	·	-11%	4%	?
C=CCN1C(=O)N/C(=C/c2ccc(C)o2)C1=O	-1%	6	?	50µM*	-9%	15%
O=C(O)c1ccc(/C=C2\SC(=S)N(Nc3ccccc3)C2=O)cc1	-4%	0	0%	50µM*	-8%	-12%
Cc1sc2nc(C(C)C)nc(SCC(=O)N3CCN(C(=O)c4ccco4)CC3)c2c1C	-6%	0	7%	16µM*	0%[57.1 µM]	-2%
COc1cc(NS(=O)(=O)c2ccc(NC(=S)NC(=O)/C=C/c3ccco3)cc2)ncn1	-8%	-6	3%	56µM*	-17%	?
Oc1ccc(CN2CCCc3ccccc32)c2cccnc12	2%	16	1%	1.3µM*	10%	22%
Cc1cc2n(n1)CCCN2C(=O)Nc1ccc(F)c(Cl)c1	-2%	-3	·	7%	1%	-2%
COc1ccc(-c2nc(NC(C)=O)sc2-c2ccc(OC)cc2)cc1	0%	-12	7%	4%[57.1 µM]	15%	5%
N#C/C(=C/c1ccc(N2CCCCC2)o1)c1cccc(F)c1	10%	15	?	7.1µM*	-9%	0%
CC(=O)NNC(=S)Nc1cccc(C(F)(F)F)c1	·	-4	·	·	·	·
SMILES	mIDH1 inhibitor	LDHA block	PKM2 act	rTrxR1 inhibitor	TrxR1 substrate	GLS inh
CC1(C)CS(=O)(=O)N(c2ccc(C(=O)Nc3ccc4c(c3)OCO4)cc2)C1=O	·	5	·	·	·	·
O=C(N/N=C/c1cc(Cl)cc([N+](=O)[O-])c1O)NC12CC3CC(CC(C3)C1)C2	-3%	-1	2%	14%	0%	8.9µM*
Cn1cnc([N+](=O)[O-])c1Oc1cccc2ccccc12	4%	11	-3%	8.9µM*	-5%	3%
O=[N+]([O-])c1c(Nc2ccccc2Cl)cc(Cl)c2nonc12	·	34	·	·	·	·
Cn1c(O)c(/C=C2\C=Nc3ccccc32)sc1=Nc1ccc(C(=O)O)cc1	5%	-35*	-2%	-4%	0%	21%
COc1cc(C(=O)Nc2ccc3oc(=O)ccc3c2)cc(OC)c1OC	·	-10	·	·	·	·
Cc1cc(C(=O)c2ccccc2)c(NC(=O)CCl)s1	-3%	-2	6%	20µM*	-7%	7%
COC(=O)\C(C(C)=O)=C(/C=C/C=C/C=C/N(C)C)N(C)C	3%	15	2%	?	-11%[57.1 µM]	11µM*
CC1(C)CC(=O)C(C(C#Cc2ccccc2)C2=C(O)CC(C)(C)CC2=O)=C(O)C1	2%	10	24%	10µM*	-1%[57.1 µM]	39%
CSC1=C(C#N)C(c2ccccc2Cl)C2=C(CCCC2=O)N1 (stereo not given)	·	·	0%	·	·	·
COC(=O)CSc1[nH]c2ccc(F)cc2c1[N+](=O)[O-]	15%	-1	29%	35µM*	-2%	-3%
COc1ccccc1NC(=O)c1c(NCc2ccc(C)o2)sc2c1CCCCC2	-5%	3	·	14µM*	2%[57.1 µM]	-6%
O=c1cc(C23CC4CC(CC(C4)C2)C3)[nH][nH]1	5%	5	-4%	14µM*	9%	1%
CN(Cc1cc2ccccc2[nH]c1=O)C(=O)c1cccc(Cl)c1	·	-6	·	·	·	·
Cn1nnnc1Sc1ncnc2scc(-c3ccc(-c4ccccc4)cc3)c12	·	0	·	22%	3%[57.1 µM]	-3%
Cc1cc([N+](=O)[O-])ccc1N	6%	0	·	-1%	-8%	1%
O=C(CSc1ncc(S(=O)(=O)c2ccc(Cl)cc2)c(=O)[nH]1)Nc1cccc(C(F)(F)F)c1	?	-2	·	11%	-1%	5%
O=C(Cn1cnc(NC(=O)c2ccccc2)n1)NCc1ccccc1	·	9	·	·	·	·
COc1cc(Nc2ccccc2Cl)c([N+](=O)[O-])nc1[N+](=O)[O-]	18%	8	4%	0.4µM*	-4%[57.1 µM]	1%
CC(=O)Nc1ccc(NC(=O)c2nc(S(=O)(=O)Cc3ccccc3)ncc2Cl)cc1	-11%	-5	·	15%	-2%	2%
COc1ccc(NC(=O)c2c(N)no[n+]2[O-])cc1	3%	-4	·	25%[57.1 µM]	-3%	-21%
O=C(CNC(=O)c1cccc([N+](=O)[O-])c1)OCCCC(=O)c1ccc(F)cc1	-7%	2	·	17%	-5%	1%
